Assay outcomes from PubChem BioAssay.
Shown are actives, neighbours in structure and some others; about 7.6% of the full set was active somewhere.
Tau filament bind: tau filament binding; recombinant tau filaments, thioflavin S fluorescence, 15 h; filaments grown with octadecylsulfate alongside compound; Potency, µM (series often up to 57.1 µM), for the others: at the highest dose activity change, negative = inhibition; 71,000 tested, 2% active; AID 596;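 also: % is scaled to controls: 0 for no effect and ±100 for the full control effect; actives lower thioflavin S fluorescence by blocking filaments or displacing dye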
Target sequence (P10636 whole entry, looked up): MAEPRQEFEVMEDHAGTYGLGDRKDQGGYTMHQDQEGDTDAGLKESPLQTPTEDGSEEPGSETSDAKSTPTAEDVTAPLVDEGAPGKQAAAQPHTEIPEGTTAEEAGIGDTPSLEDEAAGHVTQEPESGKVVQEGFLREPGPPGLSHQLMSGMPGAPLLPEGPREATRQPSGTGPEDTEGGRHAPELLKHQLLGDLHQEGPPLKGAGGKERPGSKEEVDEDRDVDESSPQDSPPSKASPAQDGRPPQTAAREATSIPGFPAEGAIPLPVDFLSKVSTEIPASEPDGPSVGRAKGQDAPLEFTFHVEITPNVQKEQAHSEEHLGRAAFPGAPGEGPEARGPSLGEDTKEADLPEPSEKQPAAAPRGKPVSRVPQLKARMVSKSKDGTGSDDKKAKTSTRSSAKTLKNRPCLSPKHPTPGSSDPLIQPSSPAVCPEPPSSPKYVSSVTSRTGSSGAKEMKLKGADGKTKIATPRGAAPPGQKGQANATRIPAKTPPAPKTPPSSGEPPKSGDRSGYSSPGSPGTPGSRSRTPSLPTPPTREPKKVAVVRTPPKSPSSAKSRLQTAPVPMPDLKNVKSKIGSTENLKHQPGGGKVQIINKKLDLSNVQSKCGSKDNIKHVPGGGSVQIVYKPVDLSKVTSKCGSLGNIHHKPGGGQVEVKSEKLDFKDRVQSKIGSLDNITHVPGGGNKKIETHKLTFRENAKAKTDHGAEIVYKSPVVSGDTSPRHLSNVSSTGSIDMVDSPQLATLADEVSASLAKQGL
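Assay mix: 1 uM His-tagged tau, 30 uM sodium octadecylsulfate, thioflavine S dye in HEPES/NaCl/DTT buffer. Compound is added prior to the inducer. Fluorescence after 15 h at 37 C.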
HEK293 cAMP cs: raises cAMP in parental HEK293 cells, TSHR agonist counter-screen; parental HEK293 CNG cAMP sensor, membrane potential fluorescence; Potency, µM (titrated, usually from 57.1 µM), for the others: at the top dose activation, usual class: activators; 73,000 tested, 2.5% active; also: % of control where 0% means no effect; nearly all actives have a fitted effect of over 55% in size
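Parental HEK 293 cells stably expressing a cAMP-gated CNG channel were loaded with membrane potential dye containing 100 uM RO 20-1724 for 60 min. Compound added for 30 min; depolarization read as fluorescence intensity at 590 nm.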
ERK AVP block: blocks ERK signaling stimulated by vasopressin; HEK293-V1b, vasopressin-stimulated pERK AlphaScreen; Potency, µM (series often up to 57.5 µM), without a hit: top-dose activity, negative = inhibition, actives largely listed as inhibitors; 72,000 tested, 0.99% active; AID 995; also: % is scaled to controls: 0 for no effect and ±100 for the full control effect; nearly all actives have a fitted effect of over 55% in size
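Phosphorylated ERK1/2 detected via AlphaScreen bead proximity in lysates of V1b-expressing HEK293 cells given 25 nM vasopressin for 5 min after 30 min compound exposure (37 °C). AC50 from Hill equation; basal DMSO 0%, vasopressin 100%.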
TSHR agonist: activates the human thyroid stimulating hormone receptor | HEK293-CNG-TSHR cells (CNG channel as cAMP sensor), membrane potential dye, cAMP | Potency, µM (highest dose often 57.1 µM), without a hit: at the highest dose activation, usual class: activators | 73,000 tested, 0.48% active; active = well fitted activation curve with a large enough effect in the main read-out, with a control signal flat, not every such curve was filed as active; inconclusive = small, poorly fitted or top-dose-only effect, or a change in a side signal; inactive = no such curve, though single readings can be large or run the other way; % of control where 0% means no effect;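 also: the control signal comes from parental cells without the receptor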
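cAMP rise detected as CNG-channel membrane depolarization by fluorescent dye (emission 590 nm), 30 min after compound, following 60 min dye loading containing 100 uM RO 20-1724 at room temperature. Cells: TSHR/CNG HEK 293, with parental CNG HEK 293 as control.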
CRE-bla Fsk: CRE-bla signaling modulation under forskolin stimulation; CHO CRE-bla reporter (cAMP response element driving beta-lactamase), forskolin EC10, beta-lactamase ratio; 71,000 tested, 2.5% active; AID 662; Potency, µM (top dose mostly 38.2 µM), for the others: top-dose activity change, negative = inhibition, hits mostly activators; active = well fitted activation curve with a large enough effect in the signal ratio, with a control signal flat, not every such curve was filed as active; inconclusive = small, poorly fitted or top-dose-only effect, or effect the other way, or a change in a side signal; the % refers to the signal ratio; also: % of control where 0% means no effect
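Forskolin analogue NKH 477 at EC10 stimulated CRE-driven beta-lactamase in CHO cells alongside compound dilution series. Beta-lactamase was measured with CCF4, excitation 405 nm, emission ratio 460/530 nm.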
Starred values were filed as active, the others as inactive; i = inactive; ? = inconclusive; . = not tested or not shown; [ ] = remark or other dose. Unless noted, calls follow the shape of the dose curve; as a rule, active = well fitted curve in the direction sought with a large enough effect; inconclusive = small, poorly fitted or top-dose-only effect, or another doubt; inactive = no such curve, though single readings can be large; an effect the other way counts as inactive or inconclusive. Potency is read from the fitted curve at half-maximal effect.

SMILES	Tau filament bind	HEK293 cAMP cs	ERK AVP block	TSHR agonist	CRE-bla Fsk
O=C(NCCCN1CCOCC1)c1ccc(-n2c(=O)c(=O)[nH]c3ccccc32)cc1	.	-16.3%	.	2.8%	.
Cc1ccc(-n2nc(C)c3c2OC(N)=C(C#N)C3c2ccoc2)cc1 (stereo not given)	31.6µM*	7.7%	-10.4%	-1.8%	-9.8%
Cc1ccc(C)c(OCC(=O)Nc2nonc2NC(=O)COc2cc(C)ccc2C)c1	19.5%	25.1µM*	-11.5%	?	9.1%
COCCn1c(=O)c(-c2cccc(C#N)c2)nc2cnc(OC)nc21	-0.9%	9.3%	-17.4%	-3.2%	?
CCOCCCN(C(=O)CNC(=O)c1ccco1)C(C(=O)NC1CCCC1)c1ccccc1C (stereo not given)	-14.4%	31.6µM*	2.7%	?	?
COCCn1c(=O)c(-c2cccc(C#N)c2)nc2cnc(OCc3ccccc3)nc21	25.1µM*	4.9%	-11.4%	-0.9%	?
Cc1nc2cnc(N(C)C)nc2n(CCc2ccccc2)c1=O	-3.8%	15.8µM*	?	?	7.94µM*
CCOc1ccccc1-n1c(SCC(=O)Nc2nccs2)nnc1-c1ccoc1C	11.7%	12.6µM*	6.0%	?	2.9%
O=C(Nc1ccc(Nc2ccccc2)cc1)c1ccco1	20µM*	-14.2%	-22.1%	-20.7%	-10.5%
O=C(O)c1ccccc1C(=O)N1CCN(c2cccc(Cl)c2)CC1	-0.4%	7.2%	-11.6%	2.8%	-17.0%
Cn1c(C(=O)N2CCCc3ccccc32)cc2c(=O)n3ccccc3nc21	11.4%	0.9%	16.1%	18.3%	1.58µM*
COC(=O)[C@@]1(Cc2ccc(OC)cc2)[C@H]2c3cc(C(=O)N4CCCC4)n(Cc4cc(C)n(C)n4)c3C[C@H]2CN1C(=O)c1ccccc1	-2.2%	12.6µM*	-13.8%	?	-11.4%
CN1CCN(c2ncc3nc(-c4cccc(C#N)c4)c(=O)n(CCC#N)c3n2)CC1	-0.4%	-14.6%	-7.2%	-3.3%	10µM*
O=C(Nc1nc(-c2ccccn2)cs1)c1ccc(S(=O)(=O)N2CCCCC2)cc1	292.6%	16.4%	25.1µM*	2.2%[11.4 µM]	17.9%
CC1=C(/C=C/C(C)=C/C=C/C(C)=C/C=C/C=C(C)/C=C/C=C(C)/C=C/C2=C(C)C(=O)C(O)CC2(C)C)C(C)(C)CC(O)C1=O (stereo not given)	.	.	-9.2%	.	.
CCOc1ccccc1NC(=O)CC1Nc2cc(C)c(C)cc2NC1=O (stereo not given)	3.98µM*	-8.5%	-5.5%	-20.1%	?
CCOC(=O)N1CCN(C(=O)c2ccc3c(=O)n(Cc4ccc(OC)cc4)c(=S)[nH]c3c2)CC1	276.8%	29.6%	31.6µM*	15.6%	?
N#Cc1cccc(NC(=O)N2CC[C@@]3(CCCN(C(=O)c4cnccn4)C3)C2)c1	-4.8%	2.0%	14.5%	0.8%	-1.5%
O=C(O)c1nc2ccccc2nc1C(=O)O	-5.3%	0.7%	7.0%	-1.0%	-10.3%
CS(=O)(=O)Nc1cccc(-c2nc(NCc3cccs3)c3ccccc3n2)c1	-19.4%	?	?	?	?
O=C1NC(c2cccs2)Nc2sc3c(c21)CCCC3 (stereo not given)	2.51µM*	3.4%	?	-2.9%	?
CCC12C=C(/C=C/c3ccccc3)C(CC)(C1)C(c1ccccc1)CC2=O (stereo not given)	.	11.9%[11.4 µM]	23.5%[11.5 µM]	10.8%[11.4 µM]	.
COCCn1c(=O)c(C)nc2cnc(Oc3ccc(OC)cc3)nc21	-0.2%	31.6µM*	-12.7%	?	?
CC(C)C(c1nnnn1Cc1ccccc1)N1CCc2ccccc2C1 (stereo not given)	-20.0%	28.9%	-0.5%	.	-1.8%
CCOC(=O)C(CC)Sc1nnc2n1C(C)(C)Cc1ccccc1-2 (stereo not given)	-7.9%	20µM*	8.6%	?	6.5%
SMILES	Tau filament bind	HEK293 cAMP cs	ERK AVP block	TSHR agonist	CRE-bla Fsk
CCCOC(=O)c1ccc(Oc2c(-c3ccc(OC)cc3O)n[nH]c2C)cc1	6.0%	-5.4%	2.4%	.	23.2%
O=C(Nc1ccccc1)N1CCCC2(CCN(C(=O)c3cc(C(F)(F)F)cc(C(F)(F)F)c3)CC2)C1	-9.7%	29.8%	19.3%	25.1µM*	?
O=C(NC1CCCCC1)N(Cc1ccccc1)Cc1ccco1	-1.6%	15.8µM*	-22.2%	?	3.0%
COc1ccc(/C=C(\C#N)C(N)=O)cc1OC	-11.7%[11.4 µM]	13.9%[11.4 µM]	-4.3%[11.5 µM]	2.9%[11.4 µM]	23.0%[7.6 µM]
COC(=O)N1CCC[C@@]2(CCN(c3ccccc3)C2)C1	-2.7%	?	-5.4%	?	-2.8%
[N-]=[N+]=Nc1nc2c(N)ncnc2n1C1OC(CO)C(O)C1O (stereo not given)	.	.	-11.9%	.	.
CNc1ccnc(-c2ccccc2C)n1	-6.8%	-0.3%	4.9%	0.5%	8.1%
CCOc1ccccc1C(=O)Nc1ccc(S(=O)(=O)N2CCOCC2)cc1	17.5%	28.4%	-16.0%	22.9%	3.16µM*
Cc1cc2n(n1)C(c1ccccc1Cl)Nc1ccccc1-2 (stereo not given)	-3.5%	0.6%	-23.4%	4.0%	12.6µM*
COc1ccc(C(=O)CSc2nnc(Cc3ccccc3)o2)cc1	27.0%	17.9%	-19.6%	.	-2.6%
NC(=O)c1nsc(C(=O)N(CCc2ccccc2)C(C(=O)NC2CCCC2)c2ccco2)c1N (stereo not given)	-5.4%	6.31µM*	12.1%	?	0.9%
CCCc1cc(=O)[nH]c(Nc2ccc(N3CCCCC3)cc2)n1	25.1µM*	-13.8%	?	-10.4%	9.9%
Cc1cc(NC(=O)COc2cccc(C)c2C)no1	7.3%	8.6%	10.2%	7.8%	0.3%
COc1ccc(C2CC(=O)N3CN(Cc4ccco4)CSC3=C2C#N)cc1 (stereo not given)	4.1%	3.8%	-14.2%	1.9%	4.1%
CC(C)C(=O)C(C)(C)CCc1ccccn1	3.4%[11.4 µM]	5.9%[11.4 µM]	-17.8%[11.5 µM]	-0.7%[11.4 µM]	6.1%[7.6 µM]
COc1ccc(C(=O)N2CCC[C@@]3(CCN(c4cccc(-c5ccccc5)c4)C3)C2)cc1	3.8%	14.0%	-9.3%	-0.1%	3.0%
CCC[C@@H]1C[C@@]1(CCC)C(NC(=O)c1ccco1)c1ccc(Cl)cc1 (stereo not given in full)	-6.6%	10µM*	-3.4%	?	-0.7%
CCNC(=O)c1cc2c(=O)n3cccc(C)c3nc2n1C	7.0%	10.8%	10.7%	6.6%	?
O=C(Nc1ccc(Cl)cc1C(=O)Nc1ccccn1)c1ccco1	6.4%	48.9%	-22.3%	.	?
CN(C)C(=O)c1ccc(-c2nc(Nc3ccccc3)c3ccccc3n2)cc1	16.5%	13.7%	?	20µM*	3.16µM*
O=C(Nc1cccc(N2CCCC2)c1)c1cccs1	12.6µM*	-21.2%	?	-30.0%	-12.5%
